The whole screen tested about 39,000 compounds, of which about 3,300 (8.5%) were called active. For the sample, actives were picked, then their nearest neighbours and some compounds at random.
What follows are molecules tested on HepG2 (assay: cytotoxicity call (relative viability < 0.9)). Conditions: 10 µM.
`[N-]=[N+]=Nc1ccccc1C[C@@]1(C(=O)N2CCCCC2)N=C(c2ccc(OCCCO)cc2)O[C@@H]1c1ccccc1` was tested, and the cytotoxicity call was “inactive”. For `C[C@H](CO)N1C[C@H](C)[C@@H](CN(C)C(=O)Cc2cccnc2)Oc2ncc(C#Cc3ccccc3F)cc2C1=O`, the cytotoxicity call was “inactive”. `NC[C@H](c1ccccc1Cl)N1CCOCC1` was tested, and the cytotoxicity call was “inactive”. `COCC(=O)Nc1ccc2c(c1)[C@@H]1C[C@@H](CC(=O)N3CCOCC3)O[C@@H](CO)[C@@H]1O2` was tested, and the cytotoxicity call was “inactive”. For `Cc1ccc2c(N)[nH]nc2n1`, the cytotoxicity call was “inactive”. `Cn1cccc1C(=O)NCc1cn2c(n1)CN(S(C)(=O)=O)CC2` was tested, and the cytotoxicity call was “inactive”. With `C[C@H](CO)N1C[C@H](C)[C@@H](CN(C)C(=O)C2CCCCC2)OCCCC[C@H](C)Oc2ccc(NC(=O)CCC(F)(F)F)cc2C1=O` the cytotoxicity call was “inactive”. For `COc1ccc(N)cn1`, the cytotoxicity call was “inactive”. For `COC(=O)[C@@H](N)c1cccc(OC)c1`, the cytotoxicity call was “inactive”. For `C[C@H]1[C@@H](O)[C@@H](C)\C=C/C=C\C=C/C=C\C=C/C=C\C=C/[C@@H](O[C@H]2O[C@H](C)[C@@H](O)[C@H](N)[C@@H]2O)C[C@H]2O[C@](O)(C[C@@H](O)C[C@@H](O)[C@@H](O)CC[C@@H](O)C[C@@H](O)CC(=O)O[C@H]1C)C[C@@H](O)[C@@H]2C(=O)O`, the cytotoxicity call was “inactive”. With `C[C@@H]1CN([C@H](C)CO)C(=O)Cc2cc(NC(=O)CCCCCC(=O)Nc3ccccc3N)ccc2O[C@@H]1CN(C)CC1CCCCC1` the cytotoxicity call was “inactive”. With `C[C@H](CO)N1C[C@H](C)[C@@H](CN(C)C(=O)Nc2ccc(C(F)(F)F)cc2)Oc2ccc(NS(C)(=O)=O)cc2C1=O` the cytotoxicity call was “inactive”. For `COc1ccc(C#Cc2cnc3c(c2)C(=O)N([C@H](C)CO)C[C@H](C)[C@H](CN(C)S(=O)(=O)c2ccc(C#N)cc2)O3)cc1OC`, the cytotoxicity call was “inactive”. In the case of `CN(C)CC(=O)N1CC(=O)N2[C@H](CO)[C@H](c3ccc(C#Cc4cccnc4)cc3)[C@@H]2C1`, the cytotoxicity call is reported as “inactive”. For `C[C@@H]1CN([C@H](C)CO)C(=O)c2cc(NC(=O)NC3CCCCC3)ccc2O[C@H]1CN(C)Cc1ccc(Oc2ccccc2)cc1`, the cytotoxicity call was “inactive”. `C[C@@H]1CN([C@H](C)CO)C(=O)c2cc(C#CCN(C)C)cnc2O[C@@H]1CN(C)C(=O)CCN1CCCCC1` was tested, and the cytotoxicity call was “inactive”. For `C[C@@H]1CN([C@H](C)CO)C(=O)CCCn2nncc2CO[C@@H]1CN(C)C(=O)c1ccc(N2CCN(C)CC2)cc1`, the cytotoxicity call was “inactive”. For `COc1ccc(S(=O)(=O)N(C)C[C@@H]2Oc3ccc(NS(=O)(=O)c4ccc(C)cc4)cc3CC(=O)N([C@H](C)CO)C[C@@H]2C)cc1`, the cytotoxicity call was “inactive”. In the case of `Cc1ccc(S(=O)(=O)Nc2ccc3c(c2)C(=O)N([C@@H](C)CO)C[C@@H](C)[C@@H](CN(C)Cc2ccccc2)OCCCC[C@H](C)O3)cc1`, the cytotoxicity call is reported as “inactive”. `Cc1noc(C)c1S(=O)(=O)N(C)C[C@H]1Oc2c(NC(=O)c3cnccn3)cccc2C(=O)N([C@H](C)CO)C[C@H]1C` was tested, and the cytotoxicity call was “inactive”. `O=C(Nc1ccno1)N1CCOCC1` was tested, and the cytotoxicity call was “inactive”. With `C[C@H]1CN([C@@H](C)CO)C(=O)c2cccc(NC(=O)NC3CCCCC3)c2O[C@@H]1CN(C)Cc1ccc(Oc2ccccc2)cc1` the cytotoxicity call was “inactive”. With `C[C@@H]1CCCCO[C@@H](CN(C)Cc2ccc3c(c2)OCO3)[C@@H](C)CN([C@H](C)CO)C(=O)c2cc(NS(=O)(=O)c3ccc(Cl)cc3)ccc2O1` the cytotoxicity call was “active”. In the case of `C[C@@H]1CN([C@@H](C)CO)C(=O)c2cc(NC(=O)CCN3CCOCC3)ccc2O[C@H]1CN(C)CC1CCCCC1`, the cytotoxicity call is reported as “inactive”. In the case of `Cc1ccc(S(=O)(=O)N(C)C[C@@H]2OCCCC[C@H](C)Oc3ccc(NC(=O)CCC(F)(F)F)cc3C(=O)N([C@@H](C)CO)C[C@@H]2C)cc1`, the cytotoxicity call is reported as “active”. `C[C@H]1CN([C@@H](C)CO)C(=O)Cc2cc(NS(=O)(=O)c3ccc(F)cc3)ccc2O[C@@H]1CN(C)Cc1ccncc1` was tested, and the cytotoxicity call was “inactive”. `COCCNC(=O)C[C@H]1CC[C@@H](NS(=O)(=O)c2ccc(C)cc2)[C@@H](CO)O1` was tested, and the cytotoxicity call was “inactive”. In the case of `CC(C)=CCCC(C)=CCCC(C)=CCCC(C)=CCCC(C)=CCCC(C)=CCCC(C)=CCCC(C)=CCCC(C)=CCO`, the cytotoxicity call is reported as “inactive”. For `C[C@@H]1CN([C@@H](C)CO)C(=O)c2cc(N(C)C)ccc2O[C@@H](C)CCCCO[C@H]1CN(C)C(=O)Nc1cccc2ccccc12`, the cytotoxicity call was “inactive”. In the case of `C[C@H]1CCCCO[C@@H](CN(C)C(=O)c2ccccc2)[C@@H](C)CN([C@@H](C)CO)C(=O)c2cc(NC(=O)C3CCCCC3)ccc2O1`, the cytotoxicity call is reported as “inactive”. `C[C@H](CO)N1C[C@H](C)[C@H](CN(C)C(=O)NC2CCCCC2)OCCCC[C@H](C)Oc2ccc(NC(=O)NC3CCCCC3)cc2C1=O` was tested, and the cytotoxicity call was “inactive”. `CCCCC(=O)C1CCCC=C1C(=O)O` (stereo not drawn) was tested, and the cytotoxicity call was “inactive”. In the case of `C[C@@H]1CN([C@@H](C)CO)C(=O)c2ccccc2-c2ccccc2CO[C@@H]1CN(C)Cc1cccc(C(F)(F)F)c1`, the cytotoxicity call is reported as “inactive”. For `COc1cccc(CN(C)C[C@H]2OCc3ccccc3-c3c(n(C)c4ccccc34)C(=O)N([C@@H](C)CO)C[C@H]2C)c1`, the cytotoxicity call was “active”. In the case of `COc1ccc(NC(=O)Nc2ccc3c(c2)C(=O)N([C@@H](C)CO)C[C@@H](C)[C@@H](CN(C)C(=O)Cc2ccccc2)OCCCC[C@H](C)O3)cc1`, the cytotoxicity call is reported as “inactive”. `C[C@H](CO)N1C[C@H](C)[C@@H](CN(C)S(=O)(=O)c2cccc(F)c2)Oc2ncc(C#CC3CCCC3)cc2C1=O` was tested, and the cytotoxicity call was “inactive”. With `CC(C)c1cccc(C(C)C)c1NC(=O)Cc1cccs1` the cytotoxicity call was “inactive”. For `C[C@@H]1CN([C@H](C)CO)C(=O)c2cc(NC(=O)Nc3ccccc3)ccc2O[C@H]1CN(C)Cc1ccc(-c2ccccc2)cc1`, the cytotoxicity call was “active”. For `COc1cccc(S(=O)(=O)N(C)C[C@H]2Oc3ncc(C#CCC(C)C)cc3C(=O)N([C@H](C)CO)C[C@H]2C)c1`, the cytotoxicity call was “inactive”. In the case of `C[C@H](CO)N1C[C@H](C)[C@@H](CN(C)Cc2ccc(Oc3ccccc3)cc2)Oc2ccc(NC(=O)Nc3cccc4ccccc34)cc2CC1=O`, the cytotoxicity call is reported as “active”. For `CO[C@@H]1CN(C)C(=O)c2cc(NC(=O)c3cnccn3)ccc2OC[C@@H](C)N(CCC(F)(F)F)C[C@H]1C`, the cytotoxicity call was “inactive”. `C[C@@H]1CN([C@@H](C)CO)C(=O)c2cc(NC(=O)Nc3ccc4c(c3)OCO4)ccc2O[C@@H](C)CCCCO[C@H]1CN(C)Cc1ccc(Cl)c(Cl)c1` was tested, and the cytotoxicity call was “inactive”. For `C[C@@H]1CCCCO[C@@H](CN(C)CC2CCCCC2)[C@@H](C)CN([C@H](C)CO)C(=O)c2cc(NC(=O)Nc3ccccc3)ccc2O1`, the cytotoxicity call was “active”. `O=C(Nc1cccc2cccnc12)[C@@H]1[C@H](c2ccc(Br)cc2)CC(=O)N1C(=O)OCc1ccccc1` was tested, and the cytotoxicity call was “inactive”. In the case of `C[C@H](CO)N1C[C@H](C)[C@@H](CN(C)S(=O)(=O)c2cn(C)cn2)Oc2ccc(NC(=O)Cn3cnnn3)cc2CC1=O`, the cytotoxicity call is reported as “inactive”. With `C[C@@H]1CCCCO[C@H](CN(C)S(C)(=O)=O)[C@H](C)CN([C@@H](C)CO)C(=O)c2cc(NS(C)(=O)=O)ccc2O1` the cytotoxicity call was “inactive”. In the case of `CC(C)NC(=O)Nc1ccc2c(c1)C(=O)N([C@@H](C)CO)C[C@H](C)[C@@H](CN(C)CC1CCCCC1)OCCCC[C@H](C)O2`, the cytotoxicity call is reported as “inactive”. In the case of `C[C@H]1CCCCO[C@@H](CN(C)C(=O)c2ccncc2)[C@@H](C)CN([C@@H](C)CO)C(=O)c2cc(NC(=O)NC3CCCCC3)ccc2O1`, the cytotoxicity call is reported as “inactive”. With `C[C@@H]1CCCCO[C@H](CN(C)Cc2ccc(C(F)(F)F)cc2)[C@H](C)CN([C@H](C)CO)C(=O)c2cc(NS(=O)(=O)c3cccs3)ccc2O1` the cytotoxicity call was “active”. With `C[C@@H]1CCCCO[C@H](CN(C)Cc2ccc(C(F)(F)F)cc2)[C@@H](C)CN([C@@H](C)CO)C(=O)c2cc(NS(=O)(=O)c3cccs3)ccc2O1` the cytotoxicity call was “inactive”. For `C[C@@H]1CN([C@H](C)CO)C(=O)c2cc(NC(=O)c3ccccc3)ccc2O[C@@H](C)CCCCO[C@H]1CN(C)Cc1ccc(C(F)(F)F)cc1`, the cytotoxicity call was “inactive”. In the case of `CN(CCOc1ccc(CC2SC(=O)NC2=O)cc1)c1ccccn1.O=C(O)C=CC(=O)O` (stereo not drawn), the cytotoxicity call is reported as “active”. In the case of `CO[C@H]1O[C@H](CO)[C@@H](OC(=O)Nc2cccc(F)c2)[C@H](OC(=O)Nc2ccccc2-c2ccccc2)[C@H]1OC(=O)Nc1ccccc1-c1ccccc1`, the cytotoxicity call is reported as “active”. `COc1ccc(S(=O)(=O)N2C[C@@H](O)COC[C@H]3O[C@@H](CC(=O)NCCN4CCCCC4)CC[C@@H]32)cc1` was tested, and the cytotoxicity call was “inactive”. In the case of `CC(C)NC(=O)N(C)C[C@@H]1Oc2ccc(NC(=O)CCCN(C)C)cc2C(=O)N([C@H](C)CO)C[C@@H]1C`, the cytotoxicity call is reported as “inactive”. In the case of `C[C@H](CO)N1C[C@H](C)[C@H](CN(C)Cc2ccccc2)OCCCC[C@H](C)Oc2ccc(NC(=O)Nc3ccc(C(F)(F)F)cc3)cc2C1=O`, the cytotoxicity call is reported as “active”. `O=C1C[C@@](C(=O)NCc2ccccc2)(c2ccc([N+](=O)[O-])cc2)[C@@H](c2ccc(CO)cc2)N1CC12CC3CC(CC(C3)C1)C2` was tested, and the cytotoxicity call was “inactive”. `C[C@@H]1CN([C@H](C)CO)C(=O)Cc2cc(NC(=O)Nc3ccc(C(F)(F)F)cc3)ccc2O[C@H]1CN(C)Cc1ccc(Cl)c(Cl)c1` was tested, and the cytotoxicity call was “inactive”. For `COc1ccc(S(=O)(=O)Nc2cccc3c2O[C@H](CN(C)C(=O)Nc2cccc4ccccc24)[C@H](C)CN([C@@H](C)CO)C3=O)cc1`, the cytotoxicity call was “inactive”. In the case of `N[C@@H](C(=O)O)c1ccc(C(=O)O)c(O)c1`, the cytotoxicity call is reported as “inactive”. With `Cc1cc(C(C)(C)CC(C)(C)C)ccc1OCCOCC[N+](C)(C)Cc1ccccc1.[Cl-]` the cytotoxicity call was “active”. For `COc1ccccc1C#Cc1ccc2c(c1)O[C@@H](CN(C)Cc1ccncc1)[C@H](C)CN([C@H](C)CO)S2(=O)=O`, the cytotoxicity call was “inactive”. `C[C@@H]1CN([C@H](C)CO)C(=O)c2cccc(NC(=O)Nc3ccc(F)cc3)c2O[C@@H]1CN(C)Cc1ccc(Cl)c(Cl)c1` was tested, and the cytotoxicity call was “inactive”.
